Assay outcomes as filed in PubChem.
Compounds with a hit are over-represented: about 3.4% of the library has one in this group of screens.
FBW7 activator = human FBW7 E3 ligase activation, primary screen. Q969H0. AlphaScreen FBW7–phospho-cyclin E peptide binding, activator screen. normalized activity (activation), % at 26.1 µM. hit rate 0.13% among 650,000; in the data active = normalized activity above about 1.9%;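 note: purified mutant Fbw7 with reduced substrate affinity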
GPR151 ag = human GPR151 activation; Q8TDV0; PathHunter beta-arrestin GPR151 cells, luminescence; activation, % at 11.2 µM; hit rate 1% among 650,000; in the data active = activation above about 4.9%;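 note: 0% = median of compound wells and 100% = cells with positive control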
TEAD-YAP block = TEAD-YAP interaction inhibition; HEK-TIYL cells, TEAD-Gal4/YAP UAS-luciferase luminescence; inhibition, % at 9.12 µM; hit rate 1.4% among 640,000; AID 1259422; in the data active = inhibition above about 32%;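 note: 0% = median of test compound wells and 100% = reference inhibitor wells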
MITF inh = blocks human microphthalmia-associated transcription factor | O75030 | inhibition, % at 2.6 µM | hit rate 0.91% among 650,000 | AlphaScreen MITF homodimerization, bead proximity signal | AID 1259374; in the data active = inhibition above about 50%;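 note: 0% = vehicle wells with protein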
GPR151 conf act = human GPR151 activation, confirmation screen; shares compounds with GPR151 ag; GPR151 PathHunter beta-arrestin cells, luminescence, 90 min; % of EA-reagent control over plate median; activation, % at 11.2 µM; 6,700 tested, under 10 active;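 active = mean percent activation across replicates above the confirmation screen cutoff of 4.91%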
GPR119 ag = GPR119 activation, counter-screen for GPR151 activators. AID 1508611. shares compounds with GPR151 ag. hit rate 0.3% among 6,700. GPR119 PathHunter beta-arrestin cells, luminescence, 90 min; 0 = compound-well median, 100 = enzyme-acceptor control. activation, % at 11.2 µM;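 active = mean percent activation in the counterscreen above 29.09%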;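 note: counterscreen on off-target GPR119 to flag nonselective hits from the GPR151 activator screen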
Target sequence (Q8TDV5 whole entry, looked up): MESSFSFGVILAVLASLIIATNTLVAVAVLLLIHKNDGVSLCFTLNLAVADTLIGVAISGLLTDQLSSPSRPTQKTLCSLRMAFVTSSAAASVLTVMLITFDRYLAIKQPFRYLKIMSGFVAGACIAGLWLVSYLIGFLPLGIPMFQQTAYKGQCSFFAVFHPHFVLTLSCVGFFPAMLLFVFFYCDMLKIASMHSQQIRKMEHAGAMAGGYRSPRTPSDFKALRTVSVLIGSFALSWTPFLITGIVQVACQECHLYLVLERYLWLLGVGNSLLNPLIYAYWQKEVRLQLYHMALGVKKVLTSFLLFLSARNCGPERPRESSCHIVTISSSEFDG
Active calls of the source: *; . = no result shown.

SMILES	FBW7 activator	GPR151 ag	TEAD-YAP block	MITF inh	GPR151 conf act	GPR119 ag
COCCNc1oc(-c2ccccc2)nc1S(=O)(=O)c1ccc(Cl)cc1	-1	-1	-2	4	.	.
CCOc1ccc2nc(SCC(=O)Nc3ccc4c(c3)OCCO4)c(C#N)cc2c1	0	6.4*	5	5	0	-10
CCC(C)NC(=O)C(Cc1ccccc1)NS(=O)(=O)c1cccs1 (centres undefined)	0	-1	1	-8	.	.
CC(C)n1c(Nc2ccccc2)nc2c(NCCc3ccc(O)cc3)ncnc21	0	6.1*	30	-1	-1	-11
CC[C@H](Cn1ncc2ccccc2c1=O)NC(=O)Cc1n[nH]c(=O)c2ccccc12	0	0	-7	5	.	.
CCN(CCNC(=O)c1cc(C)nn1-c1ccccc1)c1ccccc1	0	7.9*	-5	13	0	-8
O=C(Nc1ccc2nsnc2c1)N1CCCCCC1	0	6.1*	-42	-9	0	-4
Cc1ccc(N2C(=O)NC(=O)/C(=C\c3ccco3)C2=O)cc1C	0	1	4	5	.	.
O=C(NC1(C(F)(F)F)NC(=O)N(c2ccc(F)cc2)C1=O)c1ccncc1 (centres undefined)	0	13*	5	-2	1	7
O=C(Nc1nc2ccc(Br)cc2s1)c1ccccc1Cl	0	1	-42	-1	.	.
Cc1ncoc1C(=O)N1CCCC(C(=O)Nc2ccc(-c3cscn3)cc2)C1 (centres undefined)	0	-2	6	1	.	.
O=C(Nc1ccc(C(F)(F)F)cc1)N[C@H]1C[C@H]2C(=O)N[C@H](Cc3ccccc3)C(=O)N2C1	0	1	0	-5	.	.
Cc1cc(=O)[nH]c(N/N=C/c2cc(Br)cc(Br)c2O)n1	0	0	4	6	.	.
CCOc1c(Cl)cc(CNCC(C)C)cc1OC	0	6.2*	11	1	-1	-14
O=[N+]([O-])c1cccc(Cl)c1CSc1nnnn1-c1ccccc1	0	6.2*	7	7	0	2
O=C(Cn1cc(C(=O)c2ccccc2)c(=O)c2ccccc21)Nc1ccc2c(c1)OCCO2	0	6.6*	7	-5	0	6
COc1cccc(S(=O)(=O)N2CCC(c3nc(-c4ccccc4)no3)CC2)c1	0	0	2	2	.	.
CCC(=O)N=c1sc2cc(F)cc(F)c2n1C	0	8.1*	2	12	0	-3
C=CCNCCC1CCC(=O)N1Cc1cn2c(C)csc2n1 (centres undefined)	1	12*	-7	22	0	7
O=C(Nc1ccc(Cl)cc1)C1CC(c2ccccc2O)=NO1 (centres undefined)	0	5.5*	-11	-4	-1	-17
CCCOc1c(Br)cc(/C=C2/NC(=S)N(C(C)=O)C2=O)cc1OCC	0	-1	4	15	.	.
Fc1ccc(-c2ccc(SCc3cccnc3)nn2)cc1	0	-1	-59	4	.	.
COc1ccc(C2c3c(-c4ccccc4)n[nH]c3C(=O)N2c2cccc(C(F)(F)F)c2)cc1 (centres undefined)	0	2	10	-4	.	.
Cc1c(Cl)cccc1NC(=O)CSc1nccc(=O)[nH]1	0	5.3*	11	6	0	10
CCc1cnc2c(c1OC)c(=O)n(Cc1ccccn1)c(=O)n2C	0	2	-3	-2	.	.
SMILES	FBW7 activator	GPR151 ag	TEAD-YAP block	MITF inh	GPR151 conf act	GPR119 ag
Cc1nonc1NC(=O)CSc1nc(Cc2ccccc2)nc2ccccc12	0	10*	0	-8	0	3
COc1ccc(O)c(C(=O)c2cnn(C(=O)CN3C(=O)COc4ccccc43)c2)c1	0	0	-6	-3	.	.
CC(C)n1c(Nc2ccc3ncccc3c2)nc2c(NCCc3ccc(O)cc3)ncnc21	0	5.1*	-1	0	0	-5
O=C(CN1CCN(S(=O)(=O)c2ccc(Br)cc2)CC1)Nc1ccc(Cl)c(C(F)(F)F)c1	0	5.8*	11	-5	-1	-6
CCC(Br)C(=O)NCCc1ccc(OC)c(OC)c1 (centres undefined)	0	5.2*	4	0	-1	9
CCNC(=O)C(=O)NCc1cccs1	0	4.9*	1	5	1	1
COc1c(C(=O)Nc2ccc(Cl)cn2)ccc2ccccc12	0	5.5*	-39	11	-1	-3
CCN1/C(=C2/N=C(c3ccccc3)OC2=O)C=Cc2ccccc21	0	1	10	9	.	.
Nc1ccc(-c2nc3ccc(N)cc3s2)cc1	0	-9	18	1	.	.
CC(NC(=O)C1CC1)C(c1cccs1)N1CCN(c2ccccc2)CC1 (centres undefined)	0	5.7*	2	10	1	8
COc1ccc(-c2cc(C(=O)N3CCCCC3C)[nH]n2)cc1 (centres undefined)	0	5.3*	-40	-5	-1	-9
CCSc1nc2c(c(=O)n1CCc1ccccc1)SC(C)C2 (centres undefined)	0	-1	4	2	.	.
Cc1cc(I)ccc1NC(=O)CSc1nc(C(F)(F)F)cc(C)c1C#N	0	-1	15	-8	.	.
CSCCCNC(=O)Cn1nnnc1CN1CCCCCC1	0	13*	3	7	0	3
O=C(Cn1cc(C(=O)c2ccc(F)cc2)c(=O)c2ccccc21)Nc1ccc2c(c1)OCO2	0	0	-6	2	.	.
Cc1nc(SCc2cccc(Oc3ccccc3)c2)n[nH]1	0	7.9*	26	2	0	-1
COc1cc(C)nc(N2CCC(C(N)=O)CC2)n1	0	5.2*	0	-7	0	0
COc1ccc(C(=O)Nc2cccc3ccccc23)cc1OC	0	1	-3	1	.	.
